According to PubChem BioAssay AID1224853 (National Center for Advancing Translational Sciences (NCATS), 2016):
Results filed as inconclusive are left out. The source made the active and inactive calls. The call rests on the fitted dose curve; in most records, active means well fitted inhibition curve with a large enough effect; inconclusive means small, poorly fitted or top-dose-only effect; inactive means no such curve, though single readings can be large or run the other way.

Test: Confirmation assay for measurement of the activity of small molecule inhibitors on Zika virus induced Caspase-3 activity in human astrocytoma cells
Conditions: SNB-19 ZIKV-induced caspase-3/7, luminescence, 6 h; series mostly up to 46.1 µM
Source text: National Center for Advancing Translational Sciences [NCATS] Johns Hopkins University School of Medicine Florida State University Assay Overview: Increase in the Caspase-3 activity indicates an activation of apoptosis cell death pathway caused by Zika virus infection in certain types of neuronal cells including human neural progenitor cells (hNPCs), astrocytes, and astrocytoma cell line (SNB-19). This cell-based caspase-3 activity assay measures the increased caspase-3 activity in the astrocytoma cell line (SNB-19) after a 6-hour Zika virus infection with a luminescence readout. A decrease in the luminescence signal in this assay by small molecule treatment indicates an inhibitory effect of that small molecule on the Zika virus induced caspase-3 activity that may correlate with its effect on reduction of Zika virus caused cell death.
Assay Protocol Summary: The medium for SNB-19 cells is composed of RPMI 1640 (ATCC, Cat.# 30-2001), 10% fetal bovine serum (FBS) (GE healthcare Life Sciences, Cat.# SH30071.03), and 1% Pen/Strep (Gibco, Cat.# 15140-122). A Caspase-Glo 3/7 assay kit (catalog number G8092; Promega, Madison, WI) was used to detect caspase-3 activity induced by Zika virus infection in human cells. The reagent mixture was reconstituted as described in the protocol from the manufacturer. Polystyrene tissue culture treated and PDL coated white plates were obtained from Greiner Bio-One (Monroe, NC). Cells were seeded in 384- or 1536-well assay plates and cultured at 37 C with 5% CO2 for 16 to 20 hours. The typical cell seeding density in the 1536-well plate assay is 250 cells/well in 3ul medium for SNB-19 cells in tissue culture treated plates. Compounds were added to cells and incubated for one hour before addition of ZIKV solution to cells (2 FFU/cell). After incubation at 37 C with 5% CO2 for 6 hours, the reagent mixture of Caspase-Glo 3/7 assay kit was added to each well, followed by incubation at room temperature for 30 minutes. The luminescence intensity of the assay plates was measured using a ViewLux plate reader (PerkinElmer). Data were normalized by using the cell-containing wells without ZIKV as a negative control (0% induction of caspase 3/7 activity) and wells containing ZIKV infected cells (Caspase-3 activity induced) as a positive control (100% induction of caspase 3 activity). The percentage inhibitions of the increased Caspase-3 activity by small molecule inhibitors were then calculated.

Potency, inactive:
CCCCCCCCCCCC(=O)[O][Sn]([CH2]CCC)([CH2]CCC)[O]C(=O)CCCCCCCCCCC
O=C(/C=C/c1ccccc1)NCCO
C=CCCCCCCCCC(=O)O
CCN1CCC(n2cc(CNc3cc(Cl)c4ncc(C#N)c(Nc5ccc(F)c(Cl)c5)c4c3)nn2)CC1
CN(C)c1ccc2cc(C(=O)N[C@@H](CCCN=C(N)CCl)C(=O)NCc3ccccc3)ccc2c1
O=C1c2ccccc2C(=O)c2c(NCCc3ccc(O)cc3)ccc(NCCc3ccc(O)cc3)c21
C=C1C(=O)[C@@]23C(CC[C@@H]1[C@H]2O)[C@@]12CO[C@]3(O)[C@@H](O)[C@@H]1C(C)(C)CC[C@@H]2O (stereo not given in full)
CCCCCNC(=O)N1CCC(CN(Cc2ccc(Cl)cc2)Cc2ccc([N+](=O)[O-])s2)C1 (stereo not given)
Cc1c(N)c(=O)n(-c2ccccc2)n1C
Cc1[nH]c(C=C2C(=O)Nc3ccccc32)c(C)c1CCC(=O)O
CC(C(=O)O)c1ccc2c(c1)[nH]c1ccc(Cl)cc12 (stereo not given)
Cc1nc(N)sc1-c1ccnc(Nc2ccc(N3CCOCC3)cc2)n1
CC[C@]1(O)C[C@H]2CN(CCc3c([nH]c4ccccc34)[C@@](C(=O)OC)(c3cc4c(cc3OC)N(C=O)[C@H]3[C@@](O)(C(=O)OC)[C@H](OC(C)=O)[C@]5(CC)C=CCN6CC[C@]43[C@@H]65)C2)C1
CN(C)c1ccc(N=NS(=O)(=O)O)cc1
CCOC1OC(=O)C[C@H]1NC(=O)[C@@H]1CCCN1C(=O)[C@@H](NC(=O)c1ccc(N)c(Cl)c1)C(C)(C)C (stereo not given in full)
CCN1/C(=C/C=C/c2sc3ccccc3[n+]2CC)Sc2ccccc21
CO[C@H]1C(=O)[C@]2(C)[C@@H](OC)C[C@H]3OC[C@@]3(OC(C)=O)[C@H]2[C@H](OC(=O)c2ccccc2)[C@]2(O)C[C@H](OC(=O)[C@H](O)[C@@H](NC(=O)OC(C)(C)C)c3ccccc3)C(C)=C1C2(C)C

Potency, active:
CCC(C(=O)O)c1ccc(N2Cc3ccccc3C2=O)cc1 (stereo not given) 6.9 µM
Oc1cc(O)cc(/C=C/c2ccc(O)c(O)c2)c1 6.15 µM
O=C(Nc1cc2cc[nH]c2cn1)c1ccccc1 4.35 µM
Nc1ccc(N=Nc2ccccc2)c(N)n1 12.3 µM
Clc1ccccc1-c1nc(-c2ccncc2)no1 7.74 µM
OCc1ccc(-c2ccc(-c3ccc(CO)s3)o2)s1 0.218 µM
Nc1ccc(-c2ccc3ccccc3n2)cc1 6.9 µM
CS(=O)(=O)c1ccc(-c2cn3ccccc3n2)cc1 4.35 µM
O=C(Nc1ccc([N+](=O)[O-])cc1Cl)c1cc(Cl)ccc1O 1.95 µM
CCCS(=O)c1ccc2nc(NC(=O)OC)[nH]c2c1 (stereo not given) 21.8 µM
Cc1ccc(O)c(-n2nc3ccccc3n2)c1 7.74 µM
COc1ccc(-c2coc3cc(O)ccc3c2=O)cc1 15.5 µM
O=c1c2ccccc2nc2n1CCc1c-2[nH]c2ccccc12 4.89 µM
CC(=O)Nc1ccc([C@H](C)C(=O)Nc2ncc(C(C)C)s2)cc1 9.75 µM
O=C(/C=C/c1ccc(O)cc1)c1ccc(O)cc1O 2.45 µM
CC(C(=O)O)c1ccc(C(=O)c2ccccc2)s1 (stereo not given) 8.69 µM
Nc1ccc2c(c1)CN1C(=O)c3ccccc3C1=N2 3.37 µM
Cc1oncc1C(=O)Nc1ccc(C(F)(F)F)cc1 3.08 µM
O=C(C=CC=Cc1ccc2c(c1)OCO2)N1CCCCC1 19.5 µM
COc1ccc(-c2cc(=S)ss2)cc1 15.5 µM
CC(C)(C)COc1ccc(-n2cc(C(=O)O)cn2)cc1C#N 25.1 µM
Cc1cccc(/C=C/c2ccccc2)n1 12.3 µM
c1ccc2[nH]c(-c3cscn3)nc2c1 12.3 µM
